Assay results taken from PubChem BioAssay AID602123 (The Scripps Research Institute Molecular Screening Center, 2011).
Several values for one entry are separate records, joined by “and”; a condition that tells them apart may be missing. Equal entries are not always repeated. In all, about 360,000 compounds went through this assay and about 1,500 (0.42%) were called active. The sample holds actives, similar compounds and a random draw of the others, so the mix is not that of the screen. Unmarked numbers belong to inactive results. Cut-off read from the data, not from the text of the source: active = inhibition above about 13% (passing the limit was not always enough); inactive = the rest.

Target: Lon protease (Escherichia coli (strain K12)) (UniProt P0A9M0)
Assay: E. coli eLon protease inhibition – biochemical, fluorescence polarization, primary screen (AID 602123);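 note: 0% = enzyme with probe and DMSO and 100% = no enzyme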
Conditions: purified E. coli Lon protease, at 7.94 µM, active compounds read high

Sequence of Lon protease (Escherichia coli (strain K12)) (P0A9M0 whole entry, looked up): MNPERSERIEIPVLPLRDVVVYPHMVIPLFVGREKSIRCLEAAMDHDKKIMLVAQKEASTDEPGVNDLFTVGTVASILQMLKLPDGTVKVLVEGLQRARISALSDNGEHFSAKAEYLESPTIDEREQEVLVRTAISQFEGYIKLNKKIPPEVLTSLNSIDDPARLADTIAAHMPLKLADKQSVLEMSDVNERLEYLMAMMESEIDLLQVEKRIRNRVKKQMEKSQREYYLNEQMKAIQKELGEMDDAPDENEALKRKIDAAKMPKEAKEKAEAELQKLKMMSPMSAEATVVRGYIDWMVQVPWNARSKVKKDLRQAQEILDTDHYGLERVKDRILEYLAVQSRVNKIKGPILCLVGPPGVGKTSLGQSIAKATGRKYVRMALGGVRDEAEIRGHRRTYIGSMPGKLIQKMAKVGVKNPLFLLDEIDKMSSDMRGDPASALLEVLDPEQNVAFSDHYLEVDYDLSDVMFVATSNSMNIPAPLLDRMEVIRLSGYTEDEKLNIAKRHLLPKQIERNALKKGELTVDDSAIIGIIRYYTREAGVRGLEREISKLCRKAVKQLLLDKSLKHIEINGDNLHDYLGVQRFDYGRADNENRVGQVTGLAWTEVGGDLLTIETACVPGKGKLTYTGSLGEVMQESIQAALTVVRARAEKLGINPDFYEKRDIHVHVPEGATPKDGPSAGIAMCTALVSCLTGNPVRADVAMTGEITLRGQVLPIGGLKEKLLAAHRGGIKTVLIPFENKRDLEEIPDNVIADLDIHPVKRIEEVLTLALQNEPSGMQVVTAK

SMILES	inhibition
NC(=O)c1nnsc1-c1ccc(-c2snnc2C(N)=O)cc1	1.17%
COc1ccccc1Oc1ccc(N2CC(C(=O)OCC(=O)c3ccc(F)cc3)CC2=O)cc1 (stereo unspecified)	2.52%
Oc1ccc(N2CCN(C(=S)NCc3ccccc3)CC2)cc1	4.95%
CCCN1C(=O)C(NC(C)=O)c2cc(OC)ccc21 (stereo unspecified)	16.3% (active)
CC(C)c1ccc(S(=O)(=O)N2CCN(C(C)C(=O)NC3CCCC3)CC2)cc1 (stereo unspecified)	8.04%
O=C(Nc1cccc2ccccc12)c1[nH]c(-c2ccccc2)c2c1C(=O)N(C1CC1)C2=O	-8.53%
CSCCC(NS(=O)(=O)/C=C/c1ccccc1)C(=O)N1CCC(C)CC1 (stereo unspecified)	-1.94%
C[C@H]1CN([C@@H](C)CO)C(=O)CCCn2cc(nn2)CO[C@@H]1CN(C)S(=O)(=O)c1ccc(-n2cccn2)cc1	7.06%
C[C@]12C=CC(=O)C=C1CC[C@@H]1[C@@H]2C(=O)C[C@@]2(C)[C@H]1CC[C@]2(O)C(=O)CO	-2.3% and 1.49%
COc1ncnc2c1N=C1CC(C)(C)CC(N)=C1S2	65.4% (active)
O=C(COC(=O)c1ccc2c(c1)OCCO2)NCc1ccccc1Cl	6.26%
COc1ccc(NC(=O)CC(NC(C)c2ccccc2)C(=O)O)cc1 (stereo unspecified)	1.2%
O=C(CCS(=O)(=O)c1ccccc1)NC1CCCC1	0.44%
O=C(c1cccc(Br)c1)N1CCN(C2=NS(=O)(=O)c3ccccc32)CC1	-1.34%
Cc1ccc(-n2c(=O)c(C#N)cc3c(=O)n4ccccc4nc32)cc1C	-8.16%
Cc1ccc(S(=O)(=O)CCC(=O)OCc2ccccc2)cc1	15.9% (active)
COc1cc(Cl)c(C)cc1NC(=O)CSc1nnc(-c2ccco2)n1CC(C)C	-5.33%
CCOC(=O)NC(=O)C(=CNc1cccc(OC)c1)C(=O)NC(=O)OCC	-2.26%
N#Cc1c(N)nc2c3c(sc(=N)c2c1N)NC(=O)CC3c1ccccc1Cl (stereo unspecified)	-13.5%
CN1CCN(S(=O)(=O)c2ccc(N3CCN(S(=O)(=O)c4cccs4)CC3)nc2)CC1	-1.23%
CCc1ccccc1NC(=O)CSc1nnc(CCNC(=O)OC(C)(C)C)o1	3.77%
O=C1C(C=NCC2CCCO2)=C(O)c2ccccc21 (stereo unspecified)	3.5%
CC/C(C)=N/Nc1nc2sc3c(c2c(=O)[nH]1)CC(C)(C)OC3	20.9% (active)

SMILES	inhibition
COc1ccc(-c2csc(C(O)c3cccc(Cl)c3)n2)cn1 (stereo unspecified)	-11.3%
Cn1c(C(=O)OC(C(=O)NC2CCCCC2)c2ccccn2)cc2sccc21 (stereo unspecified)	2.24%
COc1ccc(CC(=O)Nc2ccc(-c3nnc(-c4ccccc4)o3)cc2)cc1	27.1% (active)
Cc1ccc(CNC(=O)CCN2C(=O)[C@@H]3Cc4ccccc4CN3C2=O)cc1	1.97%
O=C1CCC(=O)N1c1ccc(NCCc2ccccc2F)c([N+](=O)[O-])c1	0.67%
O=C(COc1ccc(/C=N/NS(=O)(=O)c2ccccc2)cc1)NCCc1ccccc1	-5.95%
Cc1ccc(S(=O)(=O)N2CCC(C(=O)NCCC3=CCCCC3)CC2)cc1C	2.33%
Cc1ccc(C(=O)O)c(NC=O)c1OCc1ccccc1	-0.93%
c1ccc(CSc2nnc(-c3ccco3)c(-c3ccco3)n2)cc1	86.1% (active)
Cc1ccc(-c2nc(CS(=O)CC(=O)NC3CCCC3)c(C)o2)cc1 (stereo unspecified)	-12.5%
Cc1ccc(N(C(=O)c2sc(C)nc2C)C(C(=O)NC(C)(C)C)c2ccncc2)cc1 (stereo unspecified)	2.66%
O=C(Cn1cnc2ccccc21)Nc1ccccc1-c1ccccc1	-15.9%
Cc1cc(C(=O)OCC(=O)Nc2ccccc2Cl)c(C)o1	-2.91%
Cc1ccc(Sc2ccncc2S(N)(=O)=O)cc1	-17.1%
Cc1sc(NC(=S)NC(=O)c2cccs2)nc1-c1ccc(CC(C)C)cc1	-2.21%
C=CCN1CCN(C(=O)CCCc2ccccc2)CC1	-7.13%
O=C(Nc1ccc(F)c(Cl)c1)C1CCN(S(=O)(=O)c2cccnc2)CC1	1.53%
COC(=O)c1cccc(N(C(=O)c2ccco2)C(C(=O)NC2CCCC2)c2ccco2)c1 (stereo unspecified)	-3.87%
O=C(NCc1ccco1)c1cnn2c(C(F)(F)F)cc(-c3ccco3)nc12	-0.62%
O=C(OCc1cn([C@H]2C[C@H](c3ccccc3)N(C(=O)c3cccs3)C[C@@H]2O)nn1)c1ccccc1	2.92%
CCCCOP(=O)(c1ccc(N(C)C)cc1)C(O)c1cc(OC)ccc1OC (stereo unspecified)	9.34%
CC1(C)OC(=O)C(=CNC(CO)C(=O)O)C(=O)O1 (stereo unspecified)	17.8% (active)
CC1CN(Cc2nc3c(c(=O)n(C)c(=O)n3C)n2Cc2cccc(Cl)c2)CC(C)O1 (stereo unspecified)	-2.4%
